Many of the other results were omitted from the sample, so hits are more common in it than they were.
14-3-3 PPI: 14-3-3 gamma protein interaction modulation; actives 0.19% (n = 160,000); P61981; AID 422; FP, 14-3-3gamma / TMR-pS259-Raf peptide binding; inhibition, % at 40 µM; in the data active = inhibition above about 30%
Target sequence (P61981 whole entry, looked up): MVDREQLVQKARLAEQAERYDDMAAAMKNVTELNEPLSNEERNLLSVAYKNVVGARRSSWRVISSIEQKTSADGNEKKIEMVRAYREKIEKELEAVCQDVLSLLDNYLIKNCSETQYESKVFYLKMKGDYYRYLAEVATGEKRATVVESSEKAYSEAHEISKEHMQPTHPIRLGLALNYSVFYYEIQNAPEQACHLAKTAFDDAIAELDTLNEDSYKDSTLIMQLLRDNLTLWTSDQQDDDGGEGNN
Of the large screens only hits and unclear results are named; the others gave an inactive call; ! = not active in a repeat.

COc1ccc2oc(=O)c(C(=O)C[n+]3ccc(N(C)C)cc3)cc2c1	14-3-3 PPI 40.7
COc1ccc(OC)c(-n2cnc3cc(C(=O)O)ccc32)c1	none
Cc1c(Cl)c(C)c([N+](=O)[O-])c(O)c1C=Nc1ccc(Br)cc1	none
C=CCN(c1ccccc1)S(=O)(=O)c1ccc2[nH]cc(C(=O)N3CCC(C)CC3)c(=O)c2c1	none
Oc1c(F)cccc1C=Nc1ccc2oc(-c3ccc(Cl)cc3)nc2c1	none
CCCCC1(C(=O)OCC)CC(CN2CCOCC2)OC1=O (centres undefined)	14-3-3 PPI 54
CCc1ccc(C2Nc3ccc(Br)cc3-c3nnc(SC)nc3O2)cc1 (centres undefined)	none
Oc1ccc2ccccc2c1C=Nc1cccc2ccccc12	none
Cc1cc(-n2c(SCC(=O)N3CCN(c4ccccc4)CC3)nc3ccsc3c2=O)ccc1Cl	none
O=C(NCCSc1c[nH]c2ccccc12)c1ccc(Br)cc1	none
O=C(CSc1nc2scc(-c3cccs3)c2c(=O)n1-c1ccccc1)Nc1ccc2c(c1)OCCO2	none
C=CCN(c1ccccc1)S(=O)(=O)c1ccc2[nH]cc(C(=O)O)c(=O)c2c1	none
CCCSc1nnc2c(n1)OC(c1ccsc1)Nc1ccc(Br)cc1-2 (centres undefined)	none
CCCSc1nnc2c(n1)OC(c1ccsc1)Nc1ccccc1-2 (centres undefined)	14-3-3 PPI 64
CC(C)(C)n1cnc2cc(NCc3ccccn3)ccc21	14-3-3 PPI 32
Cc1ccc(NC(=O)c2sc3ncn(CC(=O)N4CCOCC4)c(=O)c3c2C)cc1F	none
CCn1cc(C(=O)NCc2ccccn2)c(=O)c2cc(S(=O)(=O)N3CCCCC3)ccc21	14-3-3 PPI 119
CCCn1c(=S)[nH]c2cc(C(=O)N3CCN(c4cccc(Cl)c4)CC3)ccc2c1=O	none
CCOc1ccc2[nH]c(=O)c(CN(Cc3ccccc3)C(=O)N3CCCC3)cc2c1	none
CCCCNc1ncc2cc3ccccc3nc2c1C#N	14-3-3 PPI 90
Cc1[nH]c2ccccc2c1C(Nc1cccc(F)c1)c1ccccn1 (centres undefined)	none
Cn1cnc2cc(NCc3ccccn3)ccc21	none
Cc1c(Cl)c(C)c([N+](=O)[O-])c(O)c1C=Nc1ccc(C(=O)O)cc1	14-3-3 PPI 45.4
CCOC(=O)C1CCN(C(=O)CCc2nc(-c3ccccc3F)no2)CC1	none
CN1C(=O)c2ccccc2C(C(=O)NCCCN2CCCC2)C1c1cn(C)c2ccccc12 (centres undefined)	none
CCSc1nnc2c(n1)OC(c1ccc(CC)cc1)Nc1ccccc1-2 (centres undefined)	none
C=CCOc1cccc(C2Nc3ccccc3-c3nnc(SCC=C)nc3O2)c1 (centres undefined)	14-3-3 PPI 140
CCOC(=O)SC1=N/C(=C\c2ccc(N(C)C)cc2)C(=O)S1	none
NC(=O)CN1CCOCCOCCN(CC(N)=O)CCOCC1	none
CCOC(=O)C(CC(=O)O)N1CCCCC1 (centres undefined)	14-3-3 PPI 36
COc1ccc(-c2nc3ccccc3c(C(=O)Nc3ccc(Br)cc3)c2C)cc1	none
Cc1nc2c(C(=O)NCC3CCCO3)c[nH]n2c(=O)c1Cc1ccccc1Cl (centres undefined)	none
COc1ccc(C)cc1NC(=O)CCN1CCCC1	none
COC(=O)c1ccc(C=Nc2ccc(-c3nc4ccc(C)cc4o3)cc2)cc1	none
Cc1cccc(-c2nc3ccccc3c(=O)[nH]2)c1	none
CCSc1nnc2c(n1)OC(c1cccc(C)n1)Nc1ccccc1-2 (centres undefined)	none
OCCN1CCOCCN(CCO)CCN(CCO)CC1	14-3-3 PPI 147.0!
O=C1c2ccccc2-c2onc3ccc(NCc4ccco4)c1c23	14-3-3 PPI 82
O=c1nc2sc3[nH]c(=O)sc3cc-2s1	14-3-3 PPI 150
CSc1nnc2c(n1)OC(c1ccsc1)Nc1ccccc1-2 (centres undefined)	none
CCCSc1nnc2c(n1)OC1(CCCC1)Nc1ccc(Br)cc1-2	none
COc1ccc2c3c(cccc13)OCC2=O	none
CCS(=O)(=O)Nc1cccc(C2=NN(S(=O)(=O)CC)C(c3ccc(F)cc3)C2)c1 (centres undefined)	none
CSc1nnc2c(n1)OC(c1ccc(C)cc1)Nc1ccccc1-2 (centres undefined)	none
CCSc1nnc2c(n1)OC(c1ccc(OC3CCCC3)cc1)Nc1ccccc1-2 (centres undefined)	none
COc1ccc(OC)c(NC(=O)CCN2CCCC(C)C2)c1 (centres undefined)	14-3-3 PPI 35.3
CSc1nnc2c(n1)OC(C1CC=C(C)CC1)Nc1ccccc1-2 (centres undefined)	14-3-3 PPI 36.8!
Cc1ccc(-c2coc3cc4oc(=O)c5c(c4cc23)CCCC5)cc1	none
Cc1nnc(N2C(=O)C(O)=C(C(=O)c3cccs3)C2c2cccc(Oc3ccccc3)c2)s1 (centres undefined)	none
COc1cccc2cc(-c3csc(NC(=O)CCC(=O)N4CCC(C(N)=O)CC4)n3)c(=O)oc12	none
Cc1ccc(C2=NN=C(NC(=O)c3ccc(Cl)cc3)SC2)cc1	none
CSc1nnc2c(n1)OC(c1ccccc1O)Nc1ccccc1-2 (centres undefined)	none
O=C1c2ccccc2C(=O)c2cc(O)ccc21	none
COc1ccc(-c2nnc(SCC(=O)Nc3cc(F)ccc3C)nc2-c2ccc(OC)cc2)cc1	none
CN(C)C(=O)C1C2NC(=S)N(c3ccc(F)cc3)C1(C)Oc1ccccc12 (centres undefined)	none
O=C(O)CSc1nnc2c(n1)OC1(CCCC1)Nc1ccccc1-2	none
Brc1ccc(C=Nc2nc3c(s2)CCCC3)cc1	none
CC1CCc2c(sc(NC(=O)c3ccc(N4C(=O)C5C6C=CC(C6)C5C4=O)cc3)c2C#N)C1 (centres undefined)	none
COCCNC(=O)c1ccc2c(c1)nc(C)n2-c1ccccc1OC	none
CCOC(=O)c1ccc(-n2c(N)c(C(=O)N3CCc4ccccc4C3)sc2=S)cc1	none
CCOc1ccccc1-n1cnc2cc(C(=O)O)ccc21	14-3-3 PPI 57
Cn1c2ccccc2c2ccc(CC(=S)N3CCOCC3)cc21	none
CCOC(=O)c1nn(-c2ccc(OC)cc2)c(=O)c2c(NC(=O)c3ccc4c(c3)OCO4)scc12	none
Cc1nc2ccccc2c(C(=O)O)c1C(=O)O	none
CCOc1cc(C2Nc3ccccc3-c3nnc(SC)nc3O2)cc(Br)c1OCC (centres undefined)	none
CCSc1nnc2c(n1)OC(c1ccc(C)cc1)Nc1ccccc1-2 (centres undefined)	none
O=S(=O)(c1cccc(C(F)(F)F)c1)n1c(C=Cc2ccccc2)nc2ccccc21	none
C=CCSc1nnc2c(n1)OC(c1cccnc1)Nc1ccccc1-2 (centres undefined)	none
O=C(c1ccc2c(=O)n(C3CCCC3)c(=O)[nH]c2c1)N1CCCCCC1	none
COc1ccc2cc3cc(C(=O)N4CCCC4)oc3nc2c1	none
CCOc1ccc(C2C(C(=O)OC)=C(C)N=C3SC(C)C(=O)N32)cc1 (centres undefined)	none
C1COCCOCCN(CCOCCOCCN2CCOCCOCCOCCOCC2)CCOCCO1	none
CCOc1ccc2noc3c2c1C(=O)c1ccccc1-3	none
CCOc1cccc(C2Nc3ccccc3-c3nnc(SC)nc3O2)c1OC (centres undefined)	none
CCN1CNC(=S)N(c2cccc(Cl)c2)C1	none

Screening data (PubChem)
